PubChem BioAssay AID1839 (Johns Hopkins Ion Channel Center, 2009)
In all, about 2,400 compounds went through this assay and about 220 (9.2%) were called active. Only a selection was taken, and actives are over-represented in it overall. Unmarked numbers belong to inactive results.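 Rule for the calls: active = signal change above the mean of dofetilide-free buffer controls plus 3 SD, so a positive margin; inactive = the rest.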

experiment: thallium signal changes without hERG – cell-based, CHO-K1 parental line, FluxOR thallium flux, counter-screen for hERG block protection project, confirmation (AID 1839); details: CHO-K1 parental cells, FluxOR thallium flux fluorescence; at 10 µM;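 note: compounds applied alone with no dofetilide to cells lacking hERG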

Row | SMILES | signal change vs control minus 3*SD hit threshold (margin above threshold, higher = more increase)
1 | O=c1c2ccc(Cl)cc2[nH]c(=S)n1CCC1=CCCCC1 | 4.8% (active)
2 | COCC1CCCN(C(=O)c2ccc3oc(C(C)C)nc3c2)C1 (stereo unspecified) | -17.8%
3 | S=c1nc(-c2ccccc2)[nH]c2ccc(Br)cc12 | 52.8% (active)
4 | Cc1cccc(OCC(=O)NC2CCCc3ccccc32)c1C (stereo unspecified) | -39.9%
5 | CC(C)CCn1c(=S)[nH]c2ncccc2c1=O | -18.3%
6 | CC(=O)c1c(N)[nH]c(-c2ccccc2)nc1=S | -6.7%
7 | Cc1[nH]n(-c2ccc(Cl)cc2)c(=O)c1/C=N/c1nnc(-c2ccccc2)s1 | 78.7% (active)
8 | CCCCSc1nnc(CCC)n1N | -30.7%
9 | O=C(CNC(=S)NC(=O)c1ccc(Br)o1)c1ccccc1 | -26.3%
10 | COc1ccc2nc(-n3c(O)c(C4=c5ccccc5=NC4=O)[nH]c3=S)sc2c1 | -25.1%
11 | CNC(=O)c1ccc(NC(=O)CN2c3cccc4cccc(c34)S2(=O)=O)cc1 | -22%
12 | CC(=O)OCC1O[C@@H](O[C@@H]2C[C@H]3C(C)(C)[C@H](OC(C)=O)CC[C@]3(C)[C@H]3CC[C@]45C[C@]4(CC[C@H]5[C@@H](C)C[C@@H](O)[C@H](O)C(C)(C)O)[C@@]32C)[C@H](O)[C@@H](O)[C@@H]1O (stereo partly specified) | -4.8%
13 | Cc1[nH]n(-c2ccc(F)cc2)c(=O)c1/C=N/c1sc2c(c1C#N)CCCC2 | -1.9%
14 | CCCc1cc(C(=O)NNC(=S)Nc2cccc(C)c2)cs1 | -32.4%
15 | Cc1cc(C)c(S(=O)(=O)NCc2ccccn2)c(C)c1 | -22.6%
16 | COc1ccc(CCNS(=O)(=O)c2csc(C(N)=O)c2)cc1OC | -34.6%
17 | NC(=O)C1CCN(C(=O)CCC(=O)c2ccc(F)cc2)CC1 | -28.7%
18 | O=C(CC1CCCC1)Nc1ccc2c(c1)CCC2 | -18.5%
19 | O=C(Nc1ccc2[nH]c(=S)sc2c1)Nc1ccccc1F | -39.7%
20 | O=C(O)CCCCn1c(SCc2ccccc2Cl)nc2ccsc2c1=O | -18.4%
21 | O=S(=O)(Nc1ccc(Cc2ccncc2)cc1)c1ccc(Cl)c(Cl)c1 | -33.7%
22 | O=C(NC(=S)NCc1ccccc1)c1cccs1 | -11.1%
23 | S=c1[nH]c2ccc(Cl)cc2s1 | 36.9% (active)
24 | CCc1ccc(S(=O)(=O)NC(=S)NC2CCCCC2)cc1 | 1.9% (active)
25 | Cc1ccc(OCC(=O)NC(=S)Nc2ccc(Br)cn2)cc1C | -27.8%
26 | Cc1ccc(-n2c(=S)[nH]c3sc4c(c3c2=O)CCC4)cc1 | -20.7%

Row | SMILES | signal change vs control minus 3*SD hit threshold (margin above threshold, higher = more increase)
27 | COc1cccc(OCC(=O)NNC(=O)C(=O)Nc2cccc(C)c2)c1 | 0.8% (active)
28 | O=C(N/N=C\c1coc2ccccc2c1=O)c1ccco1 | -25.6%
29 | O=C(Nc1nnc(-c2ccc3c(c2)CCCC3)o1)c1ccc(Cl)cc1Cl | -21.2%
30 | COc1ccccc1C(=O)NCc1ccc2c(c1)OCO2 | -31%
31 | O=C(c1ccc(CS(=O)c2cccc(Cl)c2)o1)N1CCCCCC1 (stereo unspecified) | -32.8%
32 | N#Cc1cccc(NC(=O)c2nc(-c3ccccc3)n(-c3ccccc3)n2)c1 | -41.8%
33 | Cc1ccc2nc(NC(=S)NC(=O)c3cccs3)sc2c1 | -3.1%
34 | CC(Nc1ccc(F)cc1)=[N+](C)CCNS(=O)(=O)c1ccc(Cl)cc1 | -34.8%
35 | Cc1cc(=O)oc2cc(OC(C(=O)O)c3ccccc3)ccc12 (stereo unspecified) | -33.7%
36 | Cc1cc(-c2cccc(Br)c2)c(C#N)c(N)n1 | -34.5%
37 | Cc1nc(-c2nc(-c3c(C(=O)NNC(=O)c4ccc(Cl)cc4)noc3C)cs2)cs1 | -33.4%
38 | Cc1cc(C(=O)NCCN2C(=O)S/C(=C\c3cccs3)C2=O)ccc1[N+](=O)[O-] | -31.4%
39 | CCCN1C(=O)/C(=C/c2ccc(C)s2)NC1=S | 33.6% (active)
40 | Cc1cccc(/C=N/n2c(COc3ccccc3)n[nH]c2=S)c1 | -23.1%
41 | C=CCN(CC=C)C(=S)NC(=O)c1ccc(OC)cc1 | -14.4%
42 | N#Cc1c(-c2ccco2)c2c([nH]c1=S)CCCC2 | -29.5%
43 | COCC(=O)NC1CC2CCC(C1)N2C(=S)Nc1ccccc1C(=O)OC (stereo unspecified) | -14.6%
44 | CCCn1c(SC(C)C(=O)N2CCOCC2)nc2ccc(Br)cc2c1=O (stereo unspecified) | -28.1%
45 | Cc1noc(C)c1-c1nnc(-c2ccc(C(F)(F)F)cc2)o1 | -18.1%
46 | CCN(C(=S)NC(=O)c1ccccc1Br)C1CCCCC1 | 16.2% (active)
47 | COc1ccc(C(=O)CC(=O)C(=O)Nc2ccc(Cl)cc2)cc1 | -16.3%
48 | COc1cccc(NC(=O)CSCc2n[nH]c(=O)[nH]2)c1 | -30%
49 | O=c1c2cc(Cl)ccc2nc(-c2ccc([N+](=O)[O-])cc2)n1O | 4.5% (active)
50 | Cc1cc(Cl)ccc1OC(C)C(=O)NCCc1ccc2c(c1)OCCO2 (stereo unspecified) | -37.2%
51 | Cc1ccc(N/C=C/C(=O)c2cccs2)cc1 | -25.9%
52 | O=C(NN=C1c2ccccc2-c2ccccc21)c1ccccc1 | -27.5%

Row | SMILES | signal change vs control minus 3*SD hit threshold (margin above threshold, higher = more increase)
53 | CCOC(=O)c1cccc(C(=O)Nc2nc3ccc(OC)cc3s2)n1 | -31.4%
54 | Cc1cc(=O)[nH]c(SCC(=O)NC2CCCCC2)n1 | -27%
55 | CC1CCCCC1NC(=S)NC(=O)c1cccs1 (stereo unspecified) | 3.7% (active)
56 | C=CCN(CC=C)C(=S)NC(=O)Cc1cccc2ccccc12 | -17.1%
57 | CCC1(c2ccccc2)NC(=S)N(c2ccc(C)c(C)c2)N1 (stereo unspecified) | 48.1% (active)
58 | CC(=O)Oc1c(-c2ccc(Br)o2)oc2ccccc2c1=O | 63.5% (active)
59 | CCCCOC(=O)c1ccc(NC(=S)NC(=O)c2c(Br)c(C)nn2C)cc1 | 6.3% (active)
60 | COc1cccc(C(=O)NNC(=O)C(=O)Nc2cccc(Cl)c2C)c1 | -6.7%
61 | CCOC(=O)c1sc2nc(C)nc(SCC(=O)N(C)C3CCS(=O)(=O)C3)c2c1C (stereo unspecified) | -20.4%
62 | COc1ccc(OC)c(NC(=O)C(=O)NNC(=O)c2cccs2)c1 | -26.1%
63 | O=C(NC(=S)N1CCCC(C(F)(F)F)C1)c1ccc(F)cc1 (stereo unspecified) | 4.7% (active)
64 | S=C(N/N=C/c1ccccc1Cl)Nc1cccc(Cl)c1Cl | -4.6%
65 | COc1cc(/C=N/n2cnc3scc(-c4cccs4)c3c2=O)cc(OC)c1OC | -32%
66 | C/C(=N\NC(=S)Nc1c(C)cccc1C)c1cc2ccccc2o1 | -26%
67 | O=C(NC(=S)N1CCc2ccccc21)c1ccco1 | -18.3%
68 | COc1ccc(CCNC(=O)c2cc3ccccc3oc2=O)cc1 | -38.8%
69 | Cc1nc(-c2ccccc2)cn(O)c1=O | -14.6%
70 | CCOc1ccc2nc(/N=C/c3nc(-c4ccccc4)oc3O)sc2c1 | -18.5%
71 | COc1ccc2nc(/N=C/c3c(C)[nH]n(-c4ccc(C)cc4C)c3=O)sc2c1 | 22.3% (active)
72 | Cc1ccc(C(=O)NC(=S)N(C)Cc2ccccc2)cc1 | -19.2%
73 | CCc1nnc(NC(=O)CSc2nc(-c3ccccc3)cc(-c3ccc(OC)cc3)c2C#N)s1 | -33.2%
74 | CCN(CC)CCCN1C(=O)c2oc3ccccc3c(=O)c2C1c1cccs1 (stereo unspecified) | -15.9%
75 | Cc1noc(C)c1CSc1ncnc2sc3c(c12)CCCCC3 | -14.1%
76 | CN(c1ccccc1)S(=O)(=O)c1ccc(Cl)c(C(=O)Nc2nn[nH]n2)c1 | -24.2%
77 | CC(=O)c1ccc2c(c1)OCCOCCOCCO2 | -35.7%
78 | Cc1cccc(C(=O)NNC(=S)NC(=O)c2ccccc2)c1 | -45%

Row | SMILES | signal change vs control minus 3*SD hit threshold (margin above threshold, higher = more increase)
79 | O=c1c2cc(Br)ccc2nc(-c2cccc(Cl)c2)n1O | 45.7% (active)
80 | COc1ccc(-n2c(SCc3ccccn3)nc3c(c2=O)SCC3)cc1OC | -16.3%
81 | Cc1ccc(-c2csc3nc[nH]c(=S)c23)cc1C | -21.7%
82 | COc1ccc(-c2csc(NC(=S)NC(=O)c3ccco3)n2)cc1Br | -15.8%
83 | CCCCCCC12CCC(C(=O)O)(CC1)CC2 | -8.9%
84 | CC1CCc2c(sc(NS(=O)(=O)c3ccccc3)c2C(=O)OC(C)C)C1 (stereo unspecified) | 5.8% (active)
85 | CC(=O)N1c2ccc(N=Cc3cc(Br)cc(Br)c3O)cc2CC1C (stereo unspecified) | 1.6% (active)
86 | CN(C(=S)NC(=O)c1ccccc1Br)C1CCCCC1 | -13.4%
87 | COc1cc(C2NC(=O)NC(O)(C(F)(F)F)C2C(C)=O)cc(OC)c1OC (stereo unspecified) | -34.1%
88 | CCN(c1ccccc1)S(=O)(=O)c1ccc(NC(=S)NC(=O)c2ccc(Br)o2)cc1 | -20.8%
89 | COc1ccc(CCn2c(S)nc3ccccc3c2=O)cc1 | -22.5%
90 | C=CCNc1sc(C(=O)C(C)(C)C)c(N)c1C#N | -32.1%
91 | CC(C)(C)c1ccc(C(=O)NC(=S)N2CCCCCC2)cc1 | -12.4%
92 | O=C(/C=C/c1ccccc1)c1cc(Br)ccc(=O)c1O | -22.9%
93 | CC1CCCCC1n1c(=S)[nH]c2ccccc2c1=O (stereo unspecified) | -13.4%
94 | Cc1cc([N+](=O)[O-])ccc1-c1ccc(C2Nc3ccccc3C(=O)N2O)o1 (stereo unspecified) | -18.3%
95 | Cc1[nH]n(-c2ccccc2)c(=O)c1N=Nc1ccc(C(N)=O)cc1 | -43.3%
96 | CCSc1nnc(NC(=O)Cn2cnc3c2c(=O)n(C)c(=O)n3C)s1 | -29.2%
97 | COc1ccccc1NC(=O)C(=O)NNC(=O)c1ccco1 | 6.5% (active)
98 | CCOC(=O)c1sc(NC(=O)c2ccccc2C(=O)O)c(C(=O)OCC)c1C | -19%
99 | COc1ccc(C(=O)Nc2ccccc2C(=O)O)cc1Cl | -30.4%
100 | O=c1c(O)c(-c2cccs2)oc2ccccc12 | 39.2% (active)
101 | Cc1ccc(C(=O)NC(=S)N(C)C2CCCCC2)cc1 | -21.2%
